# According to PubChem BioAssay (NCI):
# Where “and” joins values, the source holds several entries; their conditions need not be identical. Equal values may be shown once. Compounds without any hit were thinned out: in the full panel of roughly 83,000, 20% have a hit.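 Plates (96-well) were seeded with cells, treated with compound at one concentration, and incubated for 48 hours before percent growth was determined.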 Unmarked numbers belong to inactive results. Calls of active or inactive are those of the source. The calls were made as follows: active = growth percent below 10; inactive = the rest.
# How the values were obtained:
# Test in all cases: NCI-60 one-dose screen, 48 h (100 = growth as untreated, 0 = no growth, -100 = all killed)
# [1] = system: SR leukemia; details: 10 µM unless noted
# [2] = system: RPMI-8226 leukemia; details: 10 µM
# [3] = system: OVCAR-8 ovarian; details: 10 µM
# [4] = system: OVCAR-5 ovarian; details: 10 µM
# [5] = system: OVCAR-4 ovarian; details: 10 µM
# [6] = system: SK-OV-3 ovarian; details: 10 µM
# [7] = system: IGROV1 ovarian; details: 10 µM
# [8] = system: OVCAR-3 ovarian; details: 10 µM
# [9] = system: HS 578T breast; details: 10 µM
# [10] = system: NCI/ADR-RES ovarian; details: 10 µM
# [11] = system: BT-549 breast; details: 10 µM
# [12] = system: MDA-MB-435 melanoma; details: 10 µM
# [13] = system: SW-620 colon; details: 10 µM
# [14] = system: MCF7 breast; details: 10 µM
# [15] = system: HCT-116 colon; details: 10 µM
# [16] = system: HCC-2998 colon; details: 10 µM
# [17] = system: KM12 colon; details: 10 µM
# [18] = system: T-47D breast; details: 10 µM
SMILES,growth [1],growth [2],growth [3],growth [4],growth [5],growth [6],growth [7],growth [8],growth [9],growth [10],growth [11],growth [12],growth [13],growth [14],growth [15],growth [16],growth [17],growth [18]
O=[N+]([O-])C1=C(c2ccccc2)SC=C(c2ccccc2)S1,6.09% (active),48.6%,71.4%,113%,87.4%,79.4%,76.3%,73.6%,85.7%,78.1%,55.3%,75.3%,62.5%,51.6%,67%,108%,81.3%,
COC(=O)C1C(O)C(C)C(O)C(C)C=C(C)C2=C3C(=C(C)C(=O)c4c(O)c(c(C)c(OC(C)=O)c43)NC(=O)C(C)=C/C=C\C(C)C(O)C(C)C1O)OCO2 (centres undefined),138%,118%,114%,104%,108%,116%,163%,113%,116%,121%,,130%,103%,103%,96%,145%,103%,117%
CCN(CC)c1ccc(NC(C(=O)c2ccccc2)c2ccccc2)cc1 (centres undefined),14.3%,8.53% (active),9.32% (active),60.9%,65.2%,109%,59.4%,-4.87% (active),46.1%,25.4%,2.75% (active),3.95% (active),,11.1%,-19.6% (active),65.1%,65.1%,
NC1=C(Cl)C(=O)c2ccccc2C1=O,46.4%,55.7%,74.4%,111%,72.3%,108%,67.7%,12.3%,14.5%,80.4%,82.7%,-87.5% (active),86.8%,48.3%,54.4%,101%,65.3%,86.8%
CN1CCN(CCCN2c3ccccc3Sc3ccc(C(F)(F)F)cc32)CC1,14.2%,-7.1% (active),78.2%,,71.2%,92.4%,40.7%,92%,60.4%,70.8%,70.6%,27.6%,,13.9%,36%,-6.16% (active),40.2%,
CCCCCCCCCCCCCCCCCCOCC(COP(=O)([O-])OCC[N+](C)(C)C)OC (centres undefined),48.1%,33.1%,,-61.3% (active),109%,81.8%,11.8%,95.9%,,107%,97.1%,103%,,81.4%,65.1%,,29.7%,
O=C(/C=C/c1cccnc1)c1ccccc1,14.5%,54.1%,83.8%,91.3%,91.7%,103%,96.5%,85.8%,,86%,103%,80.2%,,26.1%,21.1%,86%,51.4%,
CCN1/C(=C/C=C/C=C/c2sc3ccccc3[n+]2CC)Sc2ccccc21,,-21.4% (active),-65.6% (active),7.61% (active),-42% (active),-73.1% (active),-62.9% (active),-64.1% (active),26.2%,55.9%,-42.3% (active),-76.9% (active),-31.1% (active),-44.2% (active),-25.9% (active),-88.5% (active),-88.3% (active),
O=C1NC(=O)c2cc([N+](=O)[O-])ccc21,95.3%,71.2%,94.4%,101%,117%,105%,103%,110%,127%,113%,123%,105%,,107%,116%,102%,110%,
CO[C@H](C(=O)[C@@H](O)[C@@H](C)O)[C@@H]1Cc2cc3cc(OC4CC(OC5CC(O)C(O)C(C)O5)C(O)C(C)O4)c(C)c(O)c3c(O)c2C(=O)[C@H]1OC1CC(OC2CC(OC3CC(C)(O)C(O)C(C)O3)C(O)C(C)O2)C(O)C(C)O1 (some centres undefined),10.5%,-14.5% (active),,-54.9% (active),8.23% (active),35.3%,-21% (active),3.02% (active),,44.4%,-19.9% (active),-62.9% (active),-25.1% (active),-3.56% (active),5.29% (active),,-5.71% (active),7.17% (active)
Clc1ccc(/C=C/c2ccccn2)c(Cl)c1,80.8%,102%,101%,106%,71.2%,103%,69.6%,90.4%,86.3%,109%,88.4%,104%,,7.59% (active),77.7%,77.9%,71.4%,
O=C(Nc1ccc(C(=O)O)c(O)c1)c1ccccc1,113% and 122%,132% and 105%,97.7% and 99.8%,93.8% and 100%,108% and 112%,100% and 108%,100% and 103%,115% and 125%,130% and 119%,84.2% and 100%,104%,99% and 99.1%,,102% and 95.6%,107% and 101%,102% and 106%,120%,
N=S(c1ccccc1[N+](=O)[O-])c1ccccc1[N+](=O)[O-],,72.8%,96.8%,69.6%,38.4%,87.2%,53.9%,-58.8% (active),96.7%,90.4%,84.7%,62.1%,,-53.7% (active),5.85% (active),90.4%,88.8%,
COc1c(O)cc2oc3cc(O)c(CC=C(C)C)c(O)c3c(=O)c2c1CC=C(C)C,7.13% (active),49.9%,54.7%,,82.2%,89%,75%,46.1%,73.3%,38.6%,105%,70.1%,,16.8%,23.7%,42.1%,38.1%,
CC(=O)OCC(OC(C)=O)C(OC(C)=O)C(OC(C)=O)C(OC(C)=O)C(/C=N/Nc1ccccc1)=N/Nc1ccccc1 (centres undefined),2.05% (active),60.6%,63.8%,96.4%,82.6%,85.5%,60.1%,71.8%,73%,72.4%,,65.6%,,44.1%,64.1%,91.2%,45.3%,
COc1ccc(CC(=O)c2ccc(O)cc2O)cc1,,,92.8%,105%,99.2%,163%,122%,130%,108%,105%,,115%,,108%,96.6%,107%,122%,182%
